In the library only some 2.7% were active in any assay of this set; here they are far more common.
HIF-2a block: HIF-2a reporter inhibitors, primary screen, luminescence, 786-0 RCC cells; 786-0 RCC cells HIF-2a reporter, luciferase luminescence, overnight; inhibition, % at 18.8 µM; actives 0.72% (n = 360,000); AID 624352, 2012;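 active means inhibition of the luminescence signal of 40% or more relative to plate controls, in a single-dose primary screen at 18.75 µM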
MITF TRPM1 inh: inhibitors of MITF-dependent TRPM1 promoter reporter, primary screen, cell-based, SK-MEL-5, single point, luciferase; inhibition, % at 12.5 µM; AID 488899, 2010; actives 0.83% (n = 330,000); SK-MEL-5 TRPM1 promoter luciferase, 24 h;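 active means mean inhibition across replicates of 60% or more, whatever share of single replicates reaches that level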
Peg3 prom inh: Peg3 promoter-driven luciferase inhibitors, primary screen, cell-based, HeLa, luciferase luminescence | AID 588405, 2011 | inhibition, % at 20 µM | actives 1.7% (n = 360,000) | HeLa PEG-Prom luciferase reporter, overnight;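 active means inhibition of at least 50% at 20 µM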
Shn3 inh set2: reduction of Shn3 3'UTR firefly luciferase signal, primary screen, Schnurri-3 inhibitor project, cell-based, Clone20 osteoblasts, set 2; actives 0.52% (n = 360,000); Clone20 osteoblast Shn3 3'UTR firefly luciferase, 24 h; AID 588674, 2011; inhibition, % at 12.5 µM;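 active means mean inhibition of at least 75% with every replicate also reaching 75%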;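 further: 0% = median of neutral control wells and 100% = pilot-screen positive control compound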
KKLEB tox: cytotoxicity in KKLEB CF airway cells, primary screen, cytotoxicity control for CF NF-kB inhibitor project, cell-based, uHTS, fluorescence assay plates; actives 0.36% (n = 360,000); activity change (cytotoxicity), % at 5 µM; AID 602141, 2011; KKLEB CF airway cells viability, ATPlite luminescence, overnight; active compounds read low; cells stimulated with P. aeruginosa culture filtrate;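 active means corrected activity change at or below -50% at 5 µM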
CF NFkB inh: inhibitors of PAF-induced NF-kB signaling, primary screen, cell-based, GFP fluorescence, uHTS. KKLEB NF-kB-GFP reporter, GFP fluorescence overnight. inhibition, % at 5 µM. actives 0.86% (n = 360,000). AID 588850, 2011;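 active means at least 50% inhibition at 5 µM, scaled per plate between neutral and stimulator controls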;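 further: PAF is a Pseudomonas aeruginosa culture filtrate used as stimulus; plate controls were PAF-stimulated DMSO wells for no effect and unstimulated DMSO wells for full effect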
Mdm2-MdmX confirm: retested Mdm2-MdmX interaction blockers, confirmation, cell-based, luminescence, single concentration, set 2. actives 99% (n = 740). inhibition, % at 8 µM. shares compounds with HIF-2a block. SaOS-2 split-luciferase Mdm2/MdmX complementation;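 active means mean inhibition of the luminescence signal across two replicates at or above 26 percent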
Target sequence (O15151 whole entry, looked up): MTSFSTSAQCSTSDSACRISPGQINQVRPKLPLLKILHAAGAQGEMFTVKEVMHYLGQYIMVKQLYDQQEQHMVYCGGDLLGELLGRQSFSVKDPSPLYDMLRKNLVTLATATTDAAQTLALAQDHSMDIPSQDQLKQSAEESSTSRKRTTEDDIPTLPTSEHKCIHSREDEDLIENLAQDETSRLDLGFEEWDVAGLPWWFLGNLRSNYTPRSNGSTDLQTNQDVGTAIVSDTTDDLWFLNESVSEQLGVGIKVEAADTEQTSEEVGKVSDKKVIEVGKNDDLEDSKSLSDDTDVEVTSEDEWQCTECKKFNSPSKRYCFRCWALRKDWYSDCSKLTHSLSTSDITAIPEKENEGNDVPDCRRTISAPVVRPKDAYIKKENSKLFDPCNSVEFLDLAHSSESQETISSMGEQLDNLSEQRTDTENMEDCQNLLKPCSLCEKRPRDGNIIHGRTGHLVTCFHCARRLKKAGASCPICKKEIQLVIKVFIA
Target sequence (Q00987 whole entry, looked up): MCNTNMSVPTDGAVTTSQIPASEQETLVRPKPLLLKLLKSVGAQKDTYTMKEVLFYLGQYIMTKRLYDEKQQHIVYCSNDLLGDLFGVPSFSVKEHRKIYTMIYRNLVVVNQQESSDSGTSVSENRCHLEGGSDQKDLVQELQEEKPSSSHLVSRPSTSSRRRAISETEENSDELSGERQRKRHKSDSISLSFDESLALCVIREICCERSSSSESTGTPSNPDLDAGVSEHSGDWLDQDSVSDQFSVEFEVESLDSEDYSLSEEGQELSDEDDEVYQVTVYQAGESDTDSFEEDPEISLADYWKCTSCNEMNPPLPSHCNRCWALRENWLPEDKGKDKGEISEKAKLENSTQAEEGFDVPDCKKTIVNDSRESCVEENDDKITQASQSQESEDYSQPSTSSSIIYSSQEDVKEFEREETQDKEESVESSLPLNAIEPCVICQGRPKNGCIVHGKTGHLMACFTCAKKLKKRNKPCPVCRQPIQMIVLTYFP
HIF-2a conf: HIF-2a reporter inhibitor retest, confirmation, luminescence, 786-0 RCC cells. inhibition, % at 18.8 µM. shares compounds with HIF-2a block. HIF-2a luciferase reporter luminescence, overnight. actives 56% (n = 1,800);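 active means mean inhibition across four replicates of at least 40 percent at the single tested concentration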
HIF-1a counter: HIF-1a luciferase reporter signal reduction – MiaPaCa-2 cells, single concentration, counter-screen for HIF-2a inhibitor project, confirmation; shares compounds with HIF-2a block; MiaPaCa-2 HIF-1a luciferase reporter, desferoxamine, overnight; inhibition, % at 18.8 µM; actives 72% (n = 1,800);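 active means mean inhibition of the reporter signal across four replicates at the single tested dose of 50% or more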
Active calls of the source: *; ? = inconclusive; / = no result shown.

SMILES | HIF-2a block | MITF TRPM1 inh | Peg3 prom inh | Shn3 inh set2 | KKLEB tox | CF NFkB inh | HIF-2a conf | HIF-1a counter | others
CC1CCCCC1NC(=O)/C(C#N)=C/c1ccccc1F (centres undefined) | 88* | ? | 96* | 12 | -14 | 26 | 81* | 106*
C(=C\CSc1nnnn1-c1ccccc1)/CSc1nnnn1-c1ccccc1 | 3 | 8 | 26 | 18 | -2 | 11 | / | /
CCc1ccccc1NC(=O)CN(C)C(=O)COC(=O)c1ccco1 | 13 | 1 | 0 | -7 | -6 | 15 | / | /
O=C(NCc1ccccc1)c1c(Cl)nc(Cl)c(Cl)c1Cl | 37 | 77* | 102* | -4 | -33 | 27 | / | / | Mdm2-MdmX confirm=103*
O=C(/C=C/c1cccnc1)/C=C/c1cccnc1 | 95* | 96* | 109* | 94* | 3 | 75* | 66* | 107*
Cc1ccc(OCc2nnc(N)s2)cc1C | -118 | / | -112 | -32 | 6 | -12 | / | /
CCN(CC)CCNC(=O)c1cc2c(-c3ccc(Cl)cc3)nn(C)c2s1 | 58* | 62* | 88* | -13 | -13 | -41 | 15 | 88*
CC(=O)c1sc(NC(=O)CN2C(=O)C3CC=CCC3C2=O)nc1-c1ccccc1 (centres undefined) | 16 | 4 | 8 | -3 | 16 | -15 | / | /
O=S(=O)(c1ccccc1)c1nnn2c1nc(NC1CCN(Cc3ccccc3)CC1)c1ccccc12 | 28 | -6 | 16 | 14 | -14 | 17 | / | /
COc1ccc(C)c2sc(N(CCCN(C)C)C(=O)c3ccc(S(=O)(=O)N4CCc5ccccc5C4)cc3)nc12 | 85* | 96* | 102* | 92* | -84* | 75* | 29 | 97*
Cc1cc(C)n2nc(SC(C)C(=O)Nc3ccccc3F)nc2n1 (centres undefined) | -5 | -11 | 6 | -9 | 8 | 11 | / | /
Cn1cc(C(C[N+](=O)[O-])c2ccccc2)c2ccccc21 (centres undefined) | 96* | 16 | 27 | 12 | -7 | 3 | 5 | 29
COCCn1c(C)cc(C(=O)COC(=O)c2n[nH]c3ccccc23)c1C | 47* | -2 | -10 | 27 | -59* | 10 | 45* | 31
Cc1sc2ncnc(N3CCC(C(=O)Nc4cc(S(C)(=O)=O)ccc4Cl)CC3)c2c1C | 41* | -3 | 33 | 13 | -2 | 45 | -1 | 74*
CNC[C@@H](CC1CCCCC1)NC[C@H](CC(C)C)NCCc1cccc(C(F)(F)F)c1 | 32 | 100* | 99* | 6 | -72* | 50 | / | / | Mdm2-MdmX confirm=103*
Cc1ccc(OCCn2cc(C(=S)N3CCCC3)c3ccccc32)cc1C | -27 | -5 | 22 | 25 | -2 | -17 | / | / | Mdm2-MdmX confirm=100*
O=C1CCC(=O)c2oc3ccccc3c2N1 | 5 | 7 | 8 | 14 | 9 | -25 | / | /
CC(C)(O)CCC(C)(C)O | 14 | 3 | 5 | -14 | 11 | -8 | / | /
Cc1cc(C)c(NC(=O)CSc2nc3ccc(NC(=O)CSc4nnnn4Cc4ccccc4)cc3s2)c(C)c1 | -38 | 5 | -29 | 5 | -8 | -35 | / | /
COC(=O)c1c(NC(=O)COc2ccc(Cl)cc2)sc2c1CC(C)(C)NC2(C)C | 52* | 82* | 99* | 74 | -57* | 33 | 9 | 99*
COCCN(C(=O)c1cc(Cl)nc2ccccc12)c1c(N)n(Cc2ccccc2)c(=O)[nH]c1=O | 10 | -9 | 8 | -12 | -14 | 26 | / | /
COc1ccc(CCNC(=O)c2ccc(CS(=O)Cc3ccc(Cl)cc3)o2)cc1OC (centres undefined) | 9 | 1 | 16 | 2 | 14 | -2 | / | /
CC(=O)Nc1sc2c(c1-c1nc3ccccc3s1)CN(C(C)C)CC2 | 9 | 64* | 98* | -24 | -44 | -83 | / | / | Mdm2-MdmX confirm=103*
O=C(c1ccc2c(Cl)c3c(nc2c1)CCCC3)N1CCN(c2ccc(F)cc2)CC1 | 7 | 10 | 35 | -15 | -14 | 29 | / | /
Cc1cc(S(=O)(=O)N2CCCC(C)C2)ccc1-n1cnnn1 (centres undefined) | 6 | 13 | 14 | 13 | -2 | 0 | / | /
SMILES | HIF-2a block | MITF TRPM1 inh | Peg3 prom inh | Shn3 inh set2 | KKLEB tox | CF NFkB inh | HIF-2a conf | HIF-1a counter | others
NCC(c1ccco1)c1c[nH]c2ccccc12 (centres undefined) | 15 | 29 | 16 | -26 | 11 | 7 | / | /
CC(C)C[C@H](NC(=O)c1nc[nH]c1C(=O)N1CCN(C(=O)OC(C)(C)C)CC1)C(=O)OC(C)(C)C | -11 | / | -4 | -1 | -10 | 19 | / | / | Mdm2-MdmX confirm=99*
Cc1c(C(=O)NCc2ccc(F)cc2)sc(=O)n1Cc1ccccc1 | -5 | / | 15 | 19 | 2 | -23 | / | /
O=C(/C=C/c1ccccc1)CC(O)(c1ccccc1)C(F)(F)C(F)F (centres undefined) | 70* | 19 | 101* | 25 | -34 | 23 | 53* | 106*
Cc1nn(-c2ccccc2)c(Cl)c1/C=N/Nc1ccc(Cl)c(C(=O)O)c1 | 61* | 55 | -18 | 40 | 6 | -4 | 56* | -56
C=C1C(=O)[C@@]23[C@H](O)C[C@@H]4C(C)(C)CC[C@H](O)[C@@]4(C)[C@@H]2CC[C@@H]1[C@H]3O | 91* | 93* | 102* | 98* | -32 | 95* | 94* | 107*
Cc1noc(C)c1S(=O)(=O)N(C)C[C@H]1OCCCC[C@H](C)Oc2ccc(NC(=O)CCCN(C)C)cc2C(=O)N([C@H](C)CO)C[C@@H]1C | 3 | / | -22 | -19 | 3 | 2 | / | /
O=C(Nc1ccc(N2CCN(C(=O)c3cccs3)CC2)cc1)c1ccc([N+](=O)[O-])o1 | 98* | 98* | 107* | -15 | -56* | 107* | 99* | 104*
COc1cc(OC)c(OC)cc1/C=C/C(=O)c1ccc(NS(=O)(=O)c2ccc(C)cc2)cc1 | 59* | 20 | 26 | 15 | 14 | 2 | 34 | 50*
Fc1cccc2sc(Nc3nnc(-c4ccccc4)o3)nc12 | -172 | -10 | -184 | -18 | 4 | -2 | / | /
CCCNC(=O)C1(C)CCCN(C(=O)c2cc(C)nn2C(C)(C)C)C1 (centres undefined) | 4 | / | -12 | 3 | -3 | 5 | / | /

Source: PubChem BioAssay
